Bioassay records (PubChem)
Rows were chosen to be rich in hits. Some 1.7% of all compounds tested hit in one or more screens of this group.
ALOX12 inh: inhibitors of human 12S-lipoxygenase ALOX12; P18054; purified 12hLO, xylenol orange hydroperoxide absorbance; Potency, µM (doses to about 108 µM), usual class: inhibitors; actives 1.1% (n = 580,000)
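Purified human 12hLO (150 nM final) in 25 mM Hepes, 0.01% Triton X-100, pH 7.0 was preincubated 15 min at room temperature with compound. Then 40 uM arachidonic acid was added, 30 min. Hydroperoxide was read by Fe-XO absorbance ratio 573/405 nm.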
TrxR1 inh: rat TrxR1 inhibition; O89049; recombinant rTrxR1, NADPH fluorescence consumption, selenite substrate; Potency, µM (highest dose often 114 µM), most hits filed as inhibitors; actives 1% (n = 390,000); AID 588453; note: nearly all actives have a fitted effect of over 65% in size
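Rat TrxR1 (90 nM in the dispensed reagent) was pre-reduced with 400 uM NADPH for 5 min at room temperature, then incubated with compound for 15 min. After 400 uM selenite was added, NADPH fluorescence (Ex 340/Em 450 nm) was followed for 8 min.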
GRP78 ERSR act: inducers of ER stress response in human glioma cells; U87-MG GRP78 promoter luciferase reporter, 16 h; actives 0.02% (n = 420,000); Potency, µM, hits mostly activators; note: series mostly up to about 76 µM; nearly all actives have a fitted effect of over 35% in size
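Stably transfected U87-MG human glioma cells carrying a GRP78-based luminescent sensor were seeded at 1000 cells/well, pin-dosed with compounds and incubated 16 h. Luciferase reagent was then added, and end-point luminescence was read after 10 min at room temperature.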
IDH1 R132H inh: inhibitors of human mutant IDH1 R132H; O75874; IDH1-R132H enzyme, NADPH consumption, diaphorase/resazurin fluorescence; Potency, µM (highest dose often 76.6 µM), hits mostly inhibitors; actives 0.093% (n = 390,000); AID 602179; note: nearly all actives have a fitted effect of over 65% in size
Target sequence (O75874 whole entry R132H, stated change not applied): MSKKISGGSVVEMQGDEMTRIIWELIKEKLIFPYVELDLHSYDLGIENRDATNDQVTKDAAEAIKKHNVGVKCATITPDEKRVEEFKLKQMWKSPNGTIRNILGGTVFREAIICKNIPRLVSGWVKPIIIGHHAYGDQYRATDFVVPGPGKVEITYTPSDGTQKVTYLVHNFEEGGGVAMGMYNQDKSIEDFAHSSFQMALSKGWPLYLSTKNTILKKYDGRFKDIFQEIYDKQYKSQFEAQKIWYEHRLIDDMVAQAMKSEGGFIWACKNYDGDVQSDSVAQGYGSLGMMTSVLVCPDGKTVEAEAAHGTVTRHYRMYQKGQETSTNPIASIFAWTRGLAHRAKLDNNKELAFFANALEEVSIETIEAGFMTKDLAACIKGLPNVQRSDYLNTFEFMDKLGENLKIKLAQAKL
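IDH1-R132H (0.5 ug/mL dispensed) in pH 7.5 Tris buffer was preincubated 30 min with compound, then given a substrate mix of 0.016 mM NADPH and 2 mM alpha-KG for 80 min at room temperature; remaining NADPH was read by diaphorase/resazurin fluorescence.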
TrxR1 substrate: rat thioredoxin reductase 1 substrate activity; O89049; purified TrxR1 substrate turnover, NADPH consumption readout; Potency, µM (titrated, usually from 114 µM); actives 0.01% (n = 390,000); note: nearly all actives have a fitted effect of over 50% in size
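Rat TrxR1, dispensed at 90 nM, was prereduced with 400 uM NADPH (final) for 5 min at ~22 deg C, then incubated with compound 15 min before 400 uM selenite. A first-read NADPH fluorescence drop versus no-compound background flagged substrates.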
Anesthetic bind: candidate novel general anesthetic via apoferritin binding; P02791; apoferritin/1-aminoanthracene competitive binding, fluorescence; Potency, µM (doses to about 77.5 µM), usual class: inhibitors; actives 0.074% (n = 350,000); AID 485281; note: nearly all actives have a fitted effect of over 20% in size
Target sequence (P02791 2-175 limits assumed): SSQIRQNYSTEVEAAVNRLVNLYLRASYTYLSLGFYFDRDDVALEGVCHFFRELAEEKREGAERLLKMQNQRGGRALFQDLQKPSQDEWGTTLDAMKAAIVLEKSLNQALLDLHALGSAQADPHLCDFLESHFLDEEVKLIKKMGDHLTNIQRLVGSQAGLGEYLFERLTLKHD
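Probe: 1-aminoanthracene (50% saturated, PBS). Protein: horse-spleen apoferritin, 10 uM. Incubation: 10 min, room temperature. Detection: 380 nm excitation, 535 nm emission. Analysis: normalized response, four-parameter Hill.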
Each line names hits and unclear results; the compound was inactive in the other large screens. Calls come from the whole dose curve; as a rule, active = well fitted curve in the direction sought with a large enough effect; inconclusive = small, poorly fitted or top-dose-only effect, or another doubt; inactive = no such curve, though single readings can be large; an effect the other way counts as inactive or inconclusive.

Cn1cnc(S(=O)(=O)N2CCCC(C(=O)N3CCc4ccccc43)CCNC(=O)CC2)c1 (centres undefined)	none (no result: TrxR1 inh, GRP78 ERSR act, IDH1 R132H inh, TrxR1 substrate, Anesthetic bind)
CCCN1C(C(=O)c2ccccc2)=C(OC(=O)COc2ccccc2)c2ccccc2S1(=O)=O	ALOX12 inh inconclusive, TrxR1 inh inconclusive
Cn1c(=O)c2c([nH]c(=S)n2CCCc2ccccc2)n(C)c1=O	ALOX12 inh 1.3µM
CCCNC(=O)C(C)NC(=O)c1cc(F)cc2nc(C)c(C)nc12 (centres undefined)	none (no result: TrxR1 inh, GRP78 ERSR act, IDH1 R132H inh, TrxR1 substrate, Anesthetic bind)
Cc1nc2ccc(S(=O)(=O)CCC(=O)Nc3ccc(F)cc3C)cc2s1	ALOX12 inh 22.4µM
O=C(Cn1nc(-c2ccccc2)ccc1=O)NCc1ccc(F)cc1Cl	Anesthetic bind 11.2µM
S=C(NCCN1CCOCC1)Nc1cccc(Cl)c1	none
O=C(N/C=C/c1ccco1)OCc1ccccc1	ALOX12 inh 39.8µM
Cc1ccccc1N/C(=C(/C(Cl)=C(Cl)Cl)[N+](=O)[O-])n1nnc2ccccc21	ALOX12 inh inconclusive, TrxR1 inh 10µM
CSc1cccc(N/C(=N/S(=O)(=O)c2ccccc2)NN)c1	none
O=C(Oc1ccc2c(=O)c(Cl)coc2c1)c1cccnc1	TrxR1 inh 12.6µM
Cc1ccc(-c2nc3ccccc3o2)cc1NC(=O)c1cccc2c(Cl)cccc12	none
N#CC1=C(N)SC(N)=C(C#N)C1c1cccc(Oc2ccccc2)c1	ALOX12 inh 14µM
CCN1C(C(=O)c2ccccc2)=C(OC(=O)COc2ccc(C)cc2)c2ccccc2S1(=O)=O	TrxR1 inh 20µM
CCOC(=O)C1=C(C)N=c2s/c(=C/c3ccc(OCC(=O)O)c(OC)c3)c(=O)n2C1c1ccc(Cl)cc1 (centres undefined)	ALOX12 inh 25µM (no result: Anesthetic bind)
Cc1cccc(C2Nc3cccc4cccc(c34)N2)c1	ALOX12 inh inconclusive, TrxR1 inh inconclusive
CCSc1nc(-c2ccco2)ccc1C#N	ALOX12 inh 6.3µM, TrxR1 inh 7.9µM
N#Cc1nc(-c2ccc(F)cc2)oc1NCC(c1cccs1)N1CCOCC1 (centres undefined)	none (no result: TrxR1 inh, GRP78 ERSR act, IDH1 R132H inh, TrxR1 substrate, Anesthetic bind)
COCC(C)NC(=O)c1cc2cc(N(C)S(=O)(=O)c3ccc(Cl)cc3)ccc2s1 (centres undefined)	none (no result: TrxR1 inh, GRP78 ERSR act, IDH1 R132H inh, TrxR1 substrate, Anesthetic bind)
O=C(N/N=C/c1cc(Cl)cc([N+](=O)[O-])c1O)C1CC1	none
COC(=O)c1ccc(CSc2nc3ccccc3s2)o1	none
CC(C)(C)c1csc(NC(=O)Cn2nc3c(cc2=O)CCCC3)n1	none (no result: TrxR1 inh, GRP78 ERSR act, IDH1 R132H inh, TrxR1 substrate, Anesthetic bind)
CCOC1=CC2=C(C(=O)C(Cl)=CC2=O)[C@@H]2CN(S(=O)(=O)c3ccc(C)cc3)[C@@H](c3ccccc3)[C@H]12	ALOX12 inh 0.89µM (no result: TrxR1 inh, IDH1 R132H inh, TrxR1 substrate, Anesthetic bind)
CC(C)(C)N/N=C/c1cc(Cl)cc([N+](=O)[O-])c1O	ALOX12 inh 16µM
COc1ccc(CN2C(=O)C(n3ccc4ccccc43)c3cc(OC(F)(F)F)ccc32)cc1 (centres undefined)	ALOX12 inh 39.8µM (no result: TrxR1 inh, GRP78 ERSR act, IDH1 R132H inh, TrxR1 substrate, Anesthetic bind)
CN(C)CCCN=c1cc(-c2ccccc2)oc2ccc(Cl)cc12	ALOX12 inh 35.5µM
CC(C)NC(=O)Cc1cccn1-c1cccc(Cl)c1	none (no result: TrxR1 inh, GRP78 ERSR act, IDH1 R132H inh, TrxR1 substrate, Anesthetic bind)
COCC1CN(C(C)=O)CC12CCN(Cc1cccn1C)CC2 (centres undefined)	none (no result: TrxR1 inh, GRP78 ERSR act, IDH1 R132H inh, TrxR1 substrate, Anesthetic bind)
CCCCCOc1ccc(S(=O)(=O)c2ccc(OCCCCC)cc2)cc1	none (no result: TrxR1 inh, GRP78 ERSR act, IDH1 R132H inh, TrxR1 substrate, Anesthetic bind)
Cc1cccc(C(=O)NC2C(=O)NNC2c2ccc(Cl)cc2)c1 (centres undefined)	ALOX12 inh 14µM
Cc1ccc(C(=O)N2CC(CO)C3(CCNCC3)C2)c(C)c1 (centres undefined)	none (no result: TrxR1 inh, GRP78 ERSR act, IDH1 R132H inh, TrxR1 substrate, Anesthetic bind)
c1ccc(Oc2c3ccccc3nc3ccccc23)cc1	TrxR1 inh 8.9µM (no result: ALOX12 inh)
CC(C)NC(=O)N1CCC2(CC1)CC(C(=O)N1CCOCC1)N(C)C2 (centres undefined)	none (no result: TrxR1 inh, GRP78 ERSR act, IDH1 R132H inh, TrxR1 substrate, Anesthetic bind)
O=C(Cc1cccc(C(F)(F)F)c1)NC1(c2ccccc2)CCC1	ALOX12 inh 35.5µM (no result: TrxR1 inh, GRP78 ERSR act, IDH1 R132H inh, TrxR1 substrate, Anesthetic bind)
COc1cc(OC)c(C=CC(=O)c2ccccc2O)c(OC)c1	none (no result: Anesthetic bind)
O=C(O)c1cccc(CC2CCN(C(=O)CCCN3CCCCC3=O)C2)c1 (centres undefined)	none (no result: TrxR1 inh, GRP78 ERSR act, IDH1 R132H inh, TrxR1 substrate, Anesthetic bind)
